Assay outcomes from PubChem BioAssay.
Only a selection was taken, and hits are over-represented in it overall.
LmPK inhibitor – blocks Leishmania mexicana pyruvate kinase activity; purified LmPK, Kinase-Glo ATP luminescence, 1 h; hit rate 0.37% among 290,000; AID 1721; Potency, µM (titrated, usually from 57.5 µM), hits mostly inhibitors
Target sequence (Q27686 whole entry, looked up): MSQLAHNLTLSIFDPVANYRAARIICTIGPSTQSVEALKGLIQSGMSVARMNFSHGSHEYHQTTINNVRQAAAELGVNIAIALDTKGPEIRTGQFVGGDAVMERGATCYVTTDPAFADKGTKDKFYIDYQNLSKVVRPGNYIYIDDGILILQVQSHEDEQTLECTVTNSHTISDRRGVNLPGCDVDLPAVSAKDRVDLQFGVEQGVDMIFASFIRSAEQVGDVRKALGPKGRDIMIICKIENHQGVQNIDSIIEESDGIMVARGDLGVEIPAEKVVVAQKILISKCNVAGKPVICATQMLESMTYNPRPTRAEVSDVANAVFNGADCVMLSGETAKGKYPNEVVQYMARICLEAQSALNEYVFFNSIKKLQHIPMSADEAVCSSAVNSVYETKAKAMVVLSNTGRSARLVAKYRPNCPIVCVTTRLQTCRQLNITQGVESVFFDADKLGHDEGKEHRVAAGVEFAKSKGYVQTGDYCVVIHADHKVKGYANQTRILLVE
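Purified LmPK (0.1 nM) converted ADP (0.1 mM) to ATP with PEP (0.5 mM) in imidazole buffer pH 7.2 with KCl and MgCl2, 1 h at room temperature. ATP was read by Kinase-Glo luminescence; data normalized to uninhibited and no-enzyme controls.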
Giardia FBPA inh – Giardia lamblia aldolase inhibition; A8B2U2; purified Giardia FBPA; Potency, µM (series often up to 59.6 µM), hits mostly inhibitors; hit rate 0.71% among 290,000; AID 2451; note: nearly all actives have a fitted effect of over 55% in size
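40 nM FBPA preincubated 10 min at RT with compound (up to 57.5 uM final), then substrate plus GAPDH/TPI/NAD/arsenate coupling and diaphorase/resazurin added. Fluorescence read after 20 min at RT, 525/598 nm.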
CHX counter – counter-screen hit for Shiga toxin inhibitors, cycloheximide. max response, %. AID 2314. hit rate 12% among 300,000. cell reporter, cycloheximide protein synthesis inhibition counterscreen; in the data active = max response mostly above about 13%, no sharp cut-off; inactive = mostly below about 14%; note: read at 38.3 µM for the half of the compounds with a filed dose
RE007 growth inh – less growth of the S. pombe RE007 Vpr strain. S. pombe RE007 Vpr strain, BacTiter-Glo ATP luminescence, 24 h. Potency, µM (doses to about 92.2 µM), most hits filed as inhibitors. hit rate 0.21% among 360,000; active = well fitted falling curve with a large enough effect; inconclusive = small, poorly fitted or top-dose-only effect; inactive = no such curve, though single readings can be large or run the other way; note: nearly all actives have a fitted effect of over 50% in size
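Fission yeast strain RE007, carrying one chromosomally integrated HIV-1 vpr copy, was seeded at OD 0.01 in PMG+AL medium with 23 nL pinned compound. After 24 h at 30 °C and 99% humidity, viability was read by BacTiter-Glo luminescence.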
Tb PYK inh – inhibitors of Trypanosoma brucei pyruvate kinase; Potency, µM (highest dose often 76.8 µM), actives largely listed as inhibitors; TbPYK enzyme, Kinase-Glo Plus ATP luminescence, 45 min; hit rate 0.12% among 410,000; note: nearly all actives have a fitted effect of over 50% in size
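ADP (130 uM final) triggers the TbPYK reaction after compound addition; incubation is 45 min at room temperature. Kinase-Glo Plus is then added and luminescence imaged. Normalized data are fitted to concentration-effect curves.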
Shiga toxin inh – Shiga toxin inhibition | AID 2315 | Vero cells, Shiga toxin protein synthesis inhibition reporter | inhibition, % at 38.7 µM | hit rate 9.2% among 290,000; in the data active = inhibition mostly above about 28%, no sharp cut-off; inactive = mostly below about 43%
A number is an active result; 0 = inactive; ? = inconclusive; - = no result given. Unless noted, calls come from the whole dose curve; as a rule, active = well fitted curve in the direction sought with a large enough effect; inconclusive = small, poorly fitted or top-dose-only effect, or another doubt; inactive = no such curve, though single readings can be large; an effect the other way counts as inactive or inconclusive.

SMILES	LmPK inhibitor	Giardia FBPA inh	CHX counter	RE007 growth inh	Tb PYK inh	Shiga toxin inh
O=C(/C=C/Nc1ccc(Nc2ccccc2)cc1)c1cccs1	0	0	63	0	0	103
CC1=NN(c2ccc(Cl)cc2)C(=O)C1	0	0	0	0	0	0
COc1ccc(CCNC(=O)CCCn2c(=O)c3ccccc3n(CC(=O)Nc3ccccc3C)c2=O)cc1OC	-	-	-	-	0	-
CC(C)(C)C(=O)Nc1cccc(C(=O)OCc2cc(=O)n3nc(C4CCCCC4)sc3n2)c1	-	-	-	-	0	-
COc1ccc(C(=O)c2coc3ccc(O)cc23)cc1	0	0	46	0	0	43
CCCCC(=O)N/N=C/c1ccc(Sc2cccc3cccnc23)o1	0	?	39	0	0	0
O=C(O)c1cccc(-n2cccc2C=C2C(=O)c3ccccc3C2=O)c1	0	0	0	0	0	0
COc1ccccc1/C=C/C(=O)c1cc(Br)ccc1OC(=O)c1ccco1	-	-	-	0	0	-
O=C(Nc1cnn(Cc2c(Cl)cccc2Cl)c1)c1ccc([N+](=O)[O-])cc1	0	0	53	0	0	87
C/C(Cl)=C/Cc1c(C)[nH]c2ccc(C)cc2c1=O	0	0	27	0	0	0
COc1cccc(CNc2ccc(Br)cn2)c1O	0	0	43	0	0	72
Cc1cccc(Cl)c1OCCCN1CCOCC1	0	?	21	0	0	49
CCOc1ccc(NC(=O)CN2C(=O)CSC2=O)cc1	0	0	15.4	0	0	79.2
FC(F)Oc1ccc(NC(=S)NCCc2ccccn2)cc1	0	0	28.9	0	0	0
CC(=O)N1N=C(c2ccc(C)cc2)CC1c1cn(-c2ccccc2)nc1-c1cccs1 (centres undefined)	-	-	-	-	0	-
O=C(CN1C(=O)C(c2ccc(F)cc2)=NC12CCCCCC2)Nc1ccccc1Cl	-	-	-	-	0	-
Cc1ccc(NCc2ccccc2)cc1	0	0	49	0	0	94
CC(C)CC(=O)NC(=S)Nc1cccc(NC(=O)c2ccccc2Cl)c1	0	0	0	0	0	0
COc1cc(/C=C/C(=O)O[C@H]2CC[C@]34C[C@]35CC[C@]3(C)[C@@H]([C@H](C)CCC=C(C)C)CC[C@@]3(C)C5CCC4C2(C)C)ccc1O (some centres undefined)	-	-	-	-	0	-
COC(=O)c1ccc(NC(=O)c2ccc(C)cc2)o1	0	0	22.2	0	0	48.5
Cc1cc(C)n(-c2ccc(C(=O)OCC(=O)Nc3ccc(Cl)cc3[N+](=O)[O-])cc2)n1	0	0	0	0	0	0
CCOC(=O)c1sc(N)c(C(=O)OCC)c1C	0	0	51	0	0	81
CN(C)c1ccc(C(=O)Nc2ccc(-c3nc4ccccc4o3)cc2)cc1	-	-	-	-	0	-
CCOC(=O)c1c(NC(=O)COC(=O)c2ccccn2)sc(C)c1C	-	-	-	0	0	-
O=C(Cc1cccs1)Nc1nnc(-c2ccccc2)s1	0	0	0	0	0	0
SMILES	LmPK inhibitor	Giardia FBPA inh	CHX counter	RE007 growth inh	Tb PYK inh	Shiga toxin inh
COc1ccc(C2=NN(Cc3ccccc3)C3C(=O)NC(=O)C23)cc1 (centres undefined)	0	0	20	0	0	0
COc1ccc(C(=O)c2sc(Nc3ccccc3)nc2N)cc1OC	0	0	0	0	0	0
CC1C(O)=C(c2nc3ccccc3[nH]2)C(=N)N1c1ccccc1 (centres undefined)	0	0	24.2	0	0	128.1
O=C1CC(N2CCN(c3ccc(F)cc3)CC2)C(=O)N1c1ccc(F)cc1 (centres undefined)	0	0	0	0	0	0
Cc1ccc(C)c(OCC(=O)N/N=C/c2c(C)nn(-c3ccccc3)c2Cl)c1C	0	0	0	0	0	0
CC1CCc2onc(C(=O)N3CCN(c4ccc(F)cc4)CC3)c2C1 (centres undefined)	-	-	-	-	0	-
COc1cccc(CC(=O)Nc2ccc3nc(C)sc3c2)c1	0	0	29.9	0	0	0
COc1ccc2[nH]cc(CCNC(=O)c3cnn(-c4ccccc4Cl)c3C3CCN(C(=O)OC(C)(C)C)CC3)c2c1	-	-	-	-	0	-
O=C(Nc1cccc(Cl)c1)N1CCN(c2ncccn2)CC1	0	0	14	0	0	0
Cc1cccc(C)c1NC(=O)Cn1c(=O)n(Cc2ccco2)c(=O)c2ccc(C(=O)NC3CCCC3)cc21	-	-	-	-	0	-
